# Source: PubChem BioAssay (Broad Institute)
# ERAP1 HTS inh: blocks human ERAP1 aminopeptidase activity; Q9NZ08; recombinant ERAP1, Leu-AMC fluorescence, 60 min; inhibition, % at 10.7 µM; 0.15% of 340,000 active;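 active = mean replicate inhibition of at least 30%, or all replicates individually reaching that 30% level; inactive = mean below 30% and not every replicate reaching it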;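 note: 0% = neutral control wells and 100% = L-leucinethiol positive control wells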
# Target sequence (Q9NZ08 whole entry, looked up): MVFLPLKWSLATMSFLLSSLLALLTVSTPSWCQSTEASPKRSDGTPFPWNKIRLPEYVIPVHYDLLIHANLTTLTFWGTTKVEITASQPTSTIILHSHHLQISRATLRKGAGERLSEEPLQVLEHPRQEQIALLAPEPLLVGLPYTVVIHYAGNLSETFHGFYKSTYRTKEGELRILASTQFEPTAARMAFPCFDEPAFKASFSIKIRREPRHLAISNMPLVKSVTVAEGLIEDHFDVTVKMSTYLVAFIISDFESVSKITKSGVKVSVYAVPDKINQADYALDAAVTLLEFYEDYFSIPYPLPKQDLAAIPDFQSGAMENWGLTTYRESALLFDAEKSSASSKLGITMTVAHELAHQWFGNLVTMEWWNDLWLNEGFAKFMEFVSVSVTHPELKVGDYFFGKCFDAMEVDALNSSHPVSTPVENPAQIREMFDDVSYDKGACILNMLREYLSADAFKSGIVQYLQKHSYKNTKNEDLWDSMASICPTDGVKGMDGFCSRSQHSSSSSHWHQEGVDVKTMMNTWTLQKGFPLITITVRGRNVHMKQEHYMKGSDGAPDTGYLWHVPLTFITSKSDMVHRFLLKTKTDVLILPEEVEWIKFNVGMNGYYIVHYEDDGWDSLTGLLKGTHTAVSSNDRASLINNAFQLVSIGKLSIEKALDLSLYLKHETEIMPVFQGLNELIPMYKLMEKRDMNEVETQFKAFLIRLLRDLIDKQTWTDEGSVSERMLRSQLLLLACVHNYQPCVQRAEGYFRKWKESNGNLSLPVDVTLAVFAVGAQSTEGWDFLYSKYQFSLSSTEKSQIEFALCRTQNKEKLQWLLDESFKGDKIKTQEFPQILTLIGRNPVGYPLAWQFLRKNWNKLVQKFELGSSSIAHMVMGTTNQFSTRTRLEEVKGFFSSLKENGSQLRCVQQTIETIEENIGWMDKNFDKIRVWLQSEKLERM
# FGF22 binding: shifts melting point of recombinant human FGF22. Q9HCT0. activity (Tm shift, normalised), % at 9.99 µM. AID 651658. 1.5% of 340,000 active. recombinant FGF22 thermal shift, SYPRO orange fluorescence; percent of sucrose octasulfate shift, DMSO zero;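 active = mean Tm shift, scaled 0 neutral to 100 positive control, at about 1.3% or above, every replicate too, limit read from the data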
# CASP6 VEID inh: blocks human caspase-6 cleavage activity. AID 686996. 0.53% of 350,000 active. inhibition, % at 12.5 µM. purified caspase-6, Z-VEID-R110 cleavage fluorescence. P55212;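 active = mean inhibition across replicates at least about 35%, with every replicate also reaching that limit, limit read from the data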;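 note: 0% = median of neutral control wells and 100% = no fluorescence left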
# SIRT5 inh: blocks human SIRT5 desuccinylation of peptide | inhibition, % at 15 µM | Q9NXA8 | AID 652115 | Purified SirT5, succinyl-peptide AMC, trypsin-coupled fluorescence | 1.1% of 330,000 active; in the data active = inhibition above about 15%
# Active calls of the source: *; · = not tested or not shown. An excerpt weighted towards active compounds, which were near 3.1% of everything screened.
SMILES,ERAP1 HTS inh,FGF22 binding,CASP6 VEID inh,SIRT5 inh
CCS(=O)(=O)N1CCCCN2[C@H](CO)[C@H](c3ccc(-c4ccc(C#N)cc4)cc3)[C@H]2C1,-1.1,0.0,-2.9,-0.4
C[C@H](CO)N1C[C@H](C)[C@@H](CN(C)S(=O)(=O)c2ccc(Cl)cc2)OCc2cnnn2CCCC1=O,0.1,-0.1,0.0,-0.4
Cc1ccc(S(=O)(=O)Nc2ccc3c(c2)C(=O)N([C@H](C)CO)C[C@@H](C)[C@H](CN(C)S(=O)(=O)c2ccccc2)OCCCC[C@@H](C)O3)cc1,-0.8,·,0.7,9.1
Cc1ccc(S(=O)(=O)N[C@H]2CC[C@@H](CCNC(=O)c3ccc4c(c3)OCO4)O[C@@H]2CO)cc1,-1.8,0.0,-4.6,0.0
C[C@H]1CCCCO[C@@H](CN(C)C(=O)c2ccncc2)[C@@H](C)CN([C@@H](C)CO)C(=O)c2cc(NS(=O)(=O)c3ccccc3)ccc2O1,2.0,0.0,-1.1,5.3
Oc1[nH]c2ccccc2c1N=Nc1nc(Nc2ccccc2)nc(N2CCOCC2)n1,70.2*,0.2,0.3,-1.2
C[C@@H]1CN([C@@H](C)CO)C(=O)Cc2cc(NC(=O)Nc3ccc(F)cc3)ccc2O[C@H]1CN(C)CC1CCCCC1,-1.6,0.4,-0.4,6.4
Cc1ccc(S(=O)(=O)Nc2ccc3c(c2)C(=O)N([C@H](C)CO)C[C@@H](C)[C@H](CN(C)S(=O)(=O)c2c(C)noc2C)OCCCC[C@H](C)O3)cc1,-2.7,-0.2,0.2,12.4
Cc1nc(OCc2c(C)noc2C)c2ccccc2n1,-6.0,43.3*,-2.5,-1.8
CN(C)c1ccc(/C=N/NC(=O)CCCO)cc1,4.2,0.1,-3.9,-0.3
Cc1ccc(-c2n[nH]c(=S)n2/N=C/c2cccs2)cc1,2.2,-0.2,3.3,28.9*
CN=c1scc(-c2cccs2)n1/N=C/c1ccc(O)c(O)c1O,-2.8,43.0*,23.8,2.9
Cc1onc(-c2c(Cl)cccc2Cl)c1C(=O)N1CCOCC1,-0.8,0.4,3.1,-2.1
Cc1oc(-c2ccc(F)cc2)cc1-c1nn2c(-c3ccco3)nnc2s1,-1.2,0.0,56.9*,0.4
Cc1noc(C)c1NC(=O)N(C)C[C@H]1OCCCC[C@@H](C)Oc2ccc(NS(=O)(=O)c3cccs3)cc2C(=O)N([C@@H](C)CO)C[C@H]1C,-2.2,0.6,-0.5,-2.2
CC1Cc2ccccc2N1C(=O)CCn1cccn1 (stereo not given),-9.0,0.0,2.5,-8.2
COc1ccc(CN(C)C[C@@H]2Oc3ccc(NC(=O)CCN4CCOCC4)cc3CC(=O)N([C@@H](C)CO)C[C@@H]2C)cc1,-3.3,0.0,-1.2,2.9
COc1ccc(OCCSc2nc(-c3ccccc3)cc(=O)[nH]2)cc1,13.3,0.3,0.6,-1.8
Cc1noc(NS(=O)(=O)c2ccc(NC(=O)/C=C/c3ccccc3)cc2)c1C,-0.4,1.4*,2.2,3.9
CCN(Cc1ccccc1)S(=O)(=O)c1ccc2c(c1)NC(=O)CS2,6.1,-0.3,0.8,-3.5
COCCOC(=O)c1[nH]c2c(c1C)C(=O)CC(c1ccco1)C2 (stereo not given),1.9,40.7,49.6*,·
COc1cc(SC)ccc1C(=O)OC(C)C(=O)NC1CCCC1 (stereo not given),-3.6,-0.2,37.8*,-4.5
COc1cc(/C=C2/NC(=O)NC2=O)cc(Br)c1OCc1ccc(C(=O)O)cc1,8.6,0.0,31.8,15.2*
CN1C[C@H](O)COC[C@H]2O[C@@H](CC(=O)N3CCN(c4ccccc4)CC3)CC[C@@H]21,1.7,0.0,1.2,-2.4
O=C(c1ccccc1F)N1C[C@H]2O[C@@H](CNS(=O)(=O)c3ccccc3)CC[C@H]21,-4.8,·,4.0,-13.8
Cc1ccc(S(=O)(=O)Nc2ccc3c(c2)C(=O)N([C@@H](C)CO)C[C@H](C)[C@H](CN(C)S(=O)(=O)c2ccccc2)OCCCC[C@@H](C)O3)cc1,0.2,·,4.2,24.2*
O=C1c2ccccc2C(=O)c2[nH]c(=O)[nH]c21,0.1,-0.2,82.6*,1.5
CC(C)NC(=O)N1[C@H](CO)[C@@H](c2ccccc2)C12CN(C(=O)Cc1cccnc1)C2,1.5,0.8,42.0*,1.2
